The record followed here is PubChem BioAssay (Tox21).

Results filed as inconclusive are left out. The source made the active and inactive calls. The call rests on the fitted dose curve; in most records, active means well fitted cell-killing curve with a large enough effect in the repeat runs; inconclusive means weak or mixed curves, or effect the other way; inactive means no such curve, though single readings can be large or run the other way.

A short description of the assay: qHTS assay to identify small molecule agonists of the RXR signaling pathway - cell viability counter screen (AID 1159529). Further: nearly all actives have a fitted effect of over 50% in size. To be noted: RXR-alpha-bla HEK293T viability, CellTiter-Glo, 16 h; series mostly up to 76.8 µM. From the text: National Center for Advancing Translational Sciences [NCATS]
NIH Chemical Genomics Center [NCGC]
U.S. Environmental Protection Agency [EPA]
National Institutes of Environmental Health Sciences [NIEHS]
National Toxicology Program [NTP]
U.S. Food and Drug Administration [FDA]
The Retinoid X receptor (RXR), a nuclear hormone receptor expressed in liver, spleen, placenta, epidermis, central nervous system. These receptors are able to form homo and heterodimers with other nuclear receptors and due to this heterodimerizing ability, RXR functions as master regulators producing diverse physiological effects. Three subtypes of RXR exist; alpha, beta and gamma. Retinoid X receptor alpha (RXR-alpha) has potential roles in metabolic signaling pathways, skin alopecia, dermal cysts, cardiac development, insulin sensitization etc. Therefore screening environmental chemicals on RXR-alpha signaling can be used for the studies focused on such therapeutic applications. For quantification of RXR-alpha ligands signaling, GeneBLAzer RXR alpha-UAS-bla HEK 293T (Life Technologies, Carlsbad, CA) cells containing a beta-lactamase reporter-gene under control of Retinoid X receptor-alpha response element were used to screen Tox21 10K library. The cytotoxicity of the Tox21 compound library against the RXR-alpha HEK 293T cell line was tested in parallel by measuring cell viability using CellTiter-Glo assay (Promega Corporation, Madison, WI) in the same wells.
Tox21 Assay Protocol Summary:
RXR-alpha HEK 293T cells were dispensed at 2,000 cells/6 uL of assay medium containing 2% charcoal-stripped FBS using a Multidrop Combi (ThermoFisher Scientific, Waltham, MA) dispenser. The assay was performed in black wall/clear-bottom 1536-well plates (Greiner Bio-One North America Inc. Monroe, NC). Tetraoctyl ammonium bromide was used as a positive control in the cytotoxicity screen. After the assay plates were incubated at 37 C and 5% CO2 for 5 hr, 23 nL of compounds dissolved in DMSO, positive control or DMSO only were transferred to the assay plate by a Pintool station (Kalypsys, San Diego, CA). The assay plates were incubated at 37 C and 5% CO2 for 16 hr. One uL of LiveBLAzer B/G FRET substrate (Life Technologies) was added using a Flying Reagent Dispenser (FRD) (Aurora Discovery, San Diego, CA) and the plates were incubated at room temperature for 2 hr. Fluorescence intensity (405 nm excitation, 460/530 nm emission) was measured using an Envision plate reader (PerkinElmer, Shelton, CT). For cytotoxicity, 4 uL/well of CellTiter-Glo reagent was added into the assay plates using an FRD. After 30 min incubation at room temperature, the luminescence intensity was measured using a ViewLux plate reader (PerkinElmer).
(In general: qHTS replaces the single test concentration by a dilution series.)
Regarding `CCOC(=O)c1ccc(N)cc1`, the molecule was called inactive.
In the case of `CCCCCCCC=O` it was “inactive”; in that of `COCCCN`, “inactive”.
To `O=C(OCC1CCC2OC2C1)C1CCC2OC2C1` (stereo not given) belongs “inactive”.
In the case of `COc1ccccc1OCC(O)CO` (stereo not given) it was “inactive”; in that of `CC(C)CCCCCCCOC(=O)CCCCC(=O)OCCCCCCCC(C)C`, “inactive”; in that of `CC(=O)CC(C)(C)O`, “inactive”.
For `CC(C)(Oc1ccc(CCNC(=O)c2ccc(Cl)cc2)cc1)C(=O)O`, the call was inactive.
In the case of `C[C@]12CCC(=O)C=C1CC[C@@H]1[C@@H]2[C@@H](O)C[C@@]2(C)[C@H]1CC[C@]2(O)C(=O)CO` it was “inactive”; in that of `CC(C)(C#N)c1cc(Cn2cncn2)cc(C(C)(C)C#N)c1`, “inactive”; in that of `O=C(O)/C=C/C(=O)O`, “inactive”.
In the case of `C=CCc1ccc(OC)c(OC)c1` it was “inactive”.
In the case of `CC(=O)OC1CC(C)OC(C)O1` (stereo not given) it was “inactive”; in that of `Cc1ccc([N+](=O)[O-])cc1S(=O)(=O)O`, “inactive”; in that of `CCCCC(C=O)CC` (stereo not given), “inactive”.
As to `CC(C)OC(=O)COc1ccc(Cl)cc1Cl`, the molecule was called inactive.
In the case of `COc1ccc(N)c(C)c1` it was “inactive”.
Regarding `O=C(O)CCCCCCCCC(=O)O`, the result was inactive.
As to `O=c1[nH]cnc2[nH]ncc12`, the result was inactive.
Take `CCCCCCO`: the outcome was inactive.
To `CC(CCl)OP(=O)(OC(C)CCl)OC(C)CCl` (stereo not given) belongs “inactive”.
As for `CC(O)CC(C)(C)O` (stereo not given), the call was inactive.
In the case of `CCCCCCCCCCCCCCCC(=O)OC(C)C` it was “inactive”; in that of `CC(C)(C)c1cc(Cc2cc(C(C)(C)C)c(O)c(C(C)(C)C)c2)cc(C(C)(C)C)c1O`, “inactive”.
To `N#Cc1ccccc1` belongs “inactive”; to `CC(C)CC(=O)CC(C)CC(C)C` (stereo not given), “inactive”; to `CC1(C)CC(N)CC(C)(CN)C1` (stereo not given), “inactive”.
On to `O=C(O)c1ccccc1C(=O)O`, for which the call was inactive.
To `CN(C)CCOC(=O)COc1ccc(Cl)cc1` belongs “inactive”.
To `C=C(C)CNCC` belongs “inactive”; to `CCCCCCCO`, “inactive”.
To `CC(=O)c1ccc(O)cc1` belongs “inactive”; to `OC1C(O)C(O)C(O)C(O)C1O` (stereo not given), “inactive”; to `O=C1CCCC1`, “inactive”.
For the molecule `COc1cc(OC)c(C(=O)CCCN2CCCC2)c(OC)c1`, the molecule was classed as inactive.
`Cc1ccc2ncccc2c1`: the call was inactive.
For `COC(=O)CCCC(=O)OC`, the outcome was inactive.
With `CCOC(=O)n1ccn(C)c1=S`, the outcome was inactive.
To `CC(C)c1cccc(C(C)C)c1` belongs “inactive”; to `CN1C(=O)CC[C@H]1c1cccnc1`, “inactive”.
